# Sampled rows, rich in hits. Any-hit rate of the full collection: about 15%.
# TDP1 cell noCPT: qHTS for Inhibitors of human tyrosyl-DNA phosphodiesterase 1 (TDP1): qHTS in cells in absence of CPT. 420,000 compounds, 15% hits. Potency, µM (titrated, usually from 46.2 µM), for the others: top-dose activity change, negative = growth inhibition, usual class: inhibitors. AID 686978, 2013. DT40 Tdp1-/- hTDP1 cells, no CPT, ATP luminescence, 48 h; also: nearly all actives have a fitted effect of over 55% in size
#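 Chicken DT40 Tdp1-/- cells stably complemented with human TDP1 were seeded at 400 cells/well with DMSO in place of 20 nM camptothecin. After compound pinning, cells grew at least 48 hr at 37 °C; viability read by CellTiter-Glo luminescence.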
# DT40 TDP1 CPT: growth inhibition of DT40 Tdp1-/-;hTDP1 cells with camptothecin (screen for TDP1 inhibitors); Potency, µM (highest dose often 46.2 µM), inactives show top-dose activity change, negative = growth inhibition, most hits filed as inhibitors; chicken DT40 Tdp1-/-;hTDP1 cells + 20 nM CPT, ATP luminescence, 48 h; 420,000 compounds, 12% hits; also: nearly all actives have a fitted effect of over 55% in size
#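 Chicken DT40 Tdp1-/- cells stably complemented with human TDP1 were seeded at 400 cells/well in medium containing 20 nM camptothecin, exposed to pin-transferred compounds, and grown at 37 °C for at least 48 hr. Viability was read as ATP luminescence.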
# Gal4-VP16 FLuc: counter-screen for ROR gamma inhibitors: Gal4-VP16 reporter; Potency, µM (series often up to 53.6 µM), for inactives: at the highest dose activity, negative = inhibition, actives largely listed as inhibitors; 310,000 compounds, 3.5% hits; Drosophila S2 Gal4-VP16 UAS-luciferase, luminescence, 20 h; AID 2546;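 also: Gal4-VP16 expression switched on by copper sulfate through the metallothionein promoter; nearly all actives have a fitted effect of over 50% in size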
# ELG1 repair inh: ELG1-dependent DNA repair inhibition; HEK293T ELG1-luciferase reporter, luminescence, 16 h; DNA damage induced by 5-fluorouridine; Potency, µM (titrated, usually from 46.1 µM), for inactives: top-dose activity change, negative = inhibition, hits mostly inhibitors; 330,000 compounds, 2.3% hits; also: nearly all actives have a fitted effect of over 55% in size
#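 Step one: seed 2,000 cells per well. Step two: pin-transfer compound or DMSO alongside 5-fluorouridine. Step three: incubate 16 hr, 37 °C, 5% CO2. Step four: add ONE-Glo, wait 30 min, read luminescence.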
# 12-LOX inh: inhibitors of human 12S-lipoxygenase ALOX12. purified 12hLO, xylenol orange hydroperoxide absorbance. 580,000 compounds, 1.1% hits. P18054. Potency, µM (titrated, usually from 108 µM), for inactives: at the top dose activity change, negative = inhibition, hits mostly inhibitors
#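 Hydroperoxide product was detected by ferrous iron/xylenol orange as the 573 to 405 nm absorbance ratio. Arachidonic acid at 40 uM (final) was turned over for 30 min at room temperature by 150 nM human 12hLO, pH 7.0 Hepes buffer, after 15 min compound preincubation.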
# RORg inh: ROR gamma (mouse) transcription inhibition | 310,000 compounds, 5.4% hits | AID 2551 | Drosophila S2 Gal4-RORgamma UAS-luciferase reporter, 20 h | P51450 | Potency, µM (titrated, usually from 53.6 µM), for the others: at the top dose activity change, negative = inhibition, hits mostly inhibitors; also: nearly all actives have a fitted effect of over 60% in size
# Target sequence (P51450 whole entry, looked up, the tested form may be a part): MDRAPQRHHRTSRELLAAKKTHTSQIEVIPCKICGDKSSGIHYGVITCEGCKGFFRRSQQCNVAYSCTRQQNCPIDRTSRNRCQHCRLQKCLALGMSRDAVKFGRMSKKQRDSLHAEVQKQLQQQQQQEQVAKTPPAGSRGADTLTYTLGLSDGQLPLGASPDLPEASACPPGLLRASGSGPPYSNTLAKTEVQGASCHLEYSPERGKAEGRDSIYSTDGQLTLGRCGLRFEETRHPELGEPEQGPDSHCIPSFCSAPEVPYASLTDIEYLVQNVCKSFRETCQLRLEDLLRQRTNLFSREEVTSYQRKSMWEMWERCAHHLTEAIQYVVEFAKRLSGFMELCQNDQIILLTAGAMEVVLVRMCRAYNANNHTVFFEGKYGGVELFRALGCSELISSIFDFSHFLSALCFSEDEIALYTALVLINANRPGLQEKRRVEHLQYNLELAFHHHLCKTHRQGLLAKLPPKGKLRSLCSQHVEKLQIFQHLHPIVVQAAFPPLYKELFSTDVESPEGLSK
#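 Compounds are pin-transferred onto Drosophila Schneider cells expressing a copper-inducible Gal4–ROR gamma transactivation domain fusion. After 1 hr, copper sulfate is added to 700 uM final; luciferase is read 20 hr later.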
# * = called active by the depositor; ? = inconclusive; / = no result shown; [ ] = dose if it differs, or a comment. Calls follow the shape of the dose curve; as a rule, active = well fitted curve in the direction sought with a large enough effect; inconclusive = small, poorly fitted or top-dose-only effect, or another doubt; inactive = no such curve, though single readings can be large; an effect the other way counts as inactive or inconclusive. % is scaled to controls: 0 for no effect and ±100 for the full control effect; potency is read from the fitted curve at half-maximal effect.
SMILES,TDP1 cell noCPT,DT40 TDP1 CPT,Gal4-VP16 FLuc,ELG1 repair inh,12-LOX inh,RORg inh
c1nc(N2CCOCC2)c2c3c(sc2n1)CCCC3,?,?,/,?,-20%,-20%[0.365 µM]
COC(=O)[C@@]1(Sc2ccc(C)cc2)CC(=O)N(C(=O)/C=C/c2ccccc2)[C@@H]1c1ccccc1,?,?,/,/,-6%,/
CC(=O)N(CCCNC(=O)c1nn(C)c(=O)c2ccccc12)C(C)C,/,/,/,/,-13%,/
CC(=O)Oc1ccccc1Cn1c(C)c(C(=O)NCc2cccc(Cl)c2)sc1=O,?,?,/,/,-2%,/
Cc1cc(C)n(C2CCN(c3ncnc4c3c(C)nn4C)C2)n1 (centres undefined),/,/,/,/,12%,/
Cc1ccc(Cn2c(C3CCCN3c3nc(-c4ccc(F)cc4)cs3)nc3cc(C(F)(F)F)ccc32)cc1 (centres undefined),21µM*,18µM*,/,/,-13%,/
CC(O)(c1cccc(F)c1)c1nc(-c2ccc(S(C)(=O)=O)cc2)cs1 (centres undefined),13µM*,16µM*,/,/,-18%,/
COC(=O)CNC(=O)C12CC3CC(C1)CC(c1ccc(C)cc1)(C3)C2,5%,-4%,5%,-3%,44%,-25%
COc1ccc(C2(c3ccc(OC)cc3)NC(=O)N(CC(=O)Nc3ccc(C(=O)N(C)C)cc3)C2=O)cc1,-8%,-27%,2%,-9%,-4%,-6%
Cc1cccc(Nc2ccccc2)c1,-21%,?,-11%,7%,-26%,-2%
Cc1cccc(NC(=O)CSc2nsc(SCC(=O)Nc3cccc(C)c3)c2C#N)c1,?,?,-17%,8.2µM*,6%,27%
CN1C(=O)C(C)(C)c2cc(S(=O)(=O)N3CCCC(C(=O)Nc4ccc(Cl)cc4)C3)ccc21 (centres undefined),18µM*,?,-5%,?,-4%,32%
Clc1ccc(CN2CCN(c3ncnc4scc(-c5cccs5)c34)CC2)cc1,16µM*,13µM*,0%,23µM*,0%,19%
O=C(Cc1noc(C(=O)NCc2ccccc2Cl)n1)Nc1cccc2ncccc12,/,/,/,/,-2%,/
O=C(Nc1ccccc1)N1Cc2[nH]cnc2C[C@H]1c1nc(-c2ccc3ccccc3c2)no1,/,/,/,/,87%,/
COc1ccc(C2=NS(=O)(=O)N(C)C(C(=O)NC3CCCCC3)=C2)cc1,6.5µM*,-28%,-3%,-7%,17%,-3%
CCOC(=O)c1ccc(Nc2ncnc3ccc(C)cc23)cc1,?,-21%,-10%,-13%,9%,?
O=C(Nc1ccccc1Cc1ccccc1)c1ccccc1NS(=O)(=O)c1ccc(Cl)s1,3.7µM*,4.6µM*,13µM*,?,?,?
CN(C)c1ccc(C=Nc2ccccc2C(N)=O)cc1,?,?,10µM*,?,?,?
Cc1ccc2occ(CC(=O)N(Cc3ccccc3Cl)C3CCS(=O)(=O)C3)c2c1 (centres undefined),23µM*,?,/,/,4%,/
Cc1ccc(C(=O)Nc2nc(-c3nnn(-c4cccc(C(F)(F)F)c4)c3C)ns2)cc1,4.1µM*,3.3µM*,/,/,-12%,/
COc1ccc2c(c1)-c1nc(/N=C/c3ccc(O)cc3)sc1CC2,-13%,-1%,?,10%,-12%,-1%
O=C(N/N=C/c1coc2ccc(Cl)cc2c1=O)c1ccncc1,?,?,2%,16µM*,-1%,-5%
Cc1cccc(NC(=O)c2c(C)cc(C)nc2SCC(=O)c2ccccc2)c1,16µM*,?,/,/,5%,/
O=C(NCc1ccccc1Cl)C(=O)Nc1ccccc1,/,/,/,/,-6%,/
SMILES,TDP1 cell noCPT,DT40 TDP1 CPT,Gal4-VP16 FLuc,ELG1 repair inh,12-LOX inh,RORg inh
COc1cc(CC(=O)Nc2cc(S(=O)(=O)N3CCCCC3)ccc2C)cc(OC)c1OC,/,/,/,/,22µM*,/
CC(C)c1ccc(CN2CCC2(C)C(=O)Nc2ccc3c(c2)OCO3)cc1 (centres undefined),8.2µM*,?,/,/,2%,/
Cc1c(C(=O)NN)sc(-c2ccccc2)c1C#N,?,?,?,?,20%,10µM*
CCOc1cccc2cc(C(=O)NCc3ccc(F)cc3)c(=N)oc12,23µM*,?,-7%,0%,-10%,-4%
O=C(CCN1C(=O)/C(=C/c2ccccc2)SC1=S)NCCc1ccc(O)cc1,?,16µM*,?,-11%,/,?
Cc1ccc(-c2nnc(-c3ccccc3)o2)cc1,?,-22%,10µM*,?,0%,?
O=C(Cc1ccc(F)cc1)N/N=C/c1ccccn1,-17%,-19%,11%,5%,7%,-32%
COc1ccc2c(c1)-c1nc(NC(=O)c3ccco3)sc1CC2,15µM*,?,-2%,?,?,-17%
COc1ccc(C(=O)Nc2nc3ccccc3n2CCOc2ccc(Cl)cc2)cc1,13µM*,?,/,/,-1%,/
COc1ccc(/C=C/C(=O)Nc2ccccc2C(F)(F)F)cc1OC,-2%,15%,-5%,12%,-8%,1%
CCSCCc1nnc(NC(=O)Nc2cccc(C(F)(F)F)c2)s1,2.3µM*,4.1µM*,18µM*,?,-4%,?
CCCCCCOc1ccc(/C=c2\s/c(=C(/C#N)C(=O)NCc3ccco3)n(-c3ccccc3)c2=O)cc1,6.5µM*,2.9µM*,-10%,13%,-2%,11%
COCC(C)n1c(C)cc(C(=O)Cn2cnc3scc(-c4ccc(C)cc4)c3c2=O)c1C (centres undefined),/,/,/,/,1%,/
Clc1ccc(-c2cnc(CN3CCN(c4ccccc4)CC3)o2)cc1,/,/,/,/,-1%,/
C=CCn1c(C)cc(C(=O)COc2nncc3ccccc23)c1C,7.3µM*,8.2µM*,?,?,0%,39%
CCC(=O)O[C@]1(C(=O)CCl)[C@@H](C)C[C@H]2[C@@H]3CCC4=CC(=O)C=C[C@]4(C)[C@@]3(F)[C@@H](O)C[C@@]21C,?,?,?,4%,2%,11µM*
COc1cc(OC)cc(-c2nnc3n2N=C(c2ccc(OC)c(OC)c2)CS3)c1,/,/,-3%,/,/,-3%
CC(C(=O)Nc1cc([N+](=O)[O-])ccc1Cl)N1CCN(c2ccccc2)CC1 (centres undefined),-3%,20%,-9%,15%,5%,-17%
CC(C)(C)OC(=O)C[C@@H]1C/C=C\C[C@@H](CC(=O)N(CCO)Cc2ccccc2)C(=O)N2CCC[C@H]2COC1=O,?,?,/,?,-14%,/
Cc1ccccc1C(=O)NC(=S)Nc1cccc(NC(=O)C(C)C)c1,?,-4%,-10%,-21%,-29%,26%
O=C(CC1SC(c2cc3ccccc3oc2=O)=NC1=O)Nc1ccccc1 (centres undefined),/,/,/,/,0%,/
CCOc1cc(C(=O)NCc2ccccc2)ccc1OCC(=O)N1CCOCC1,4%,9%,2%,21%,-11%,-10%
CCOC(=O)N1CCN(S(=O)(=O)c2ccc(F)c(C(=O)Nc3ccc(C)c(Cl)c3)c2)CC1,21µM*,16µM*,-11%,?,-8%,?

# Compound activity (PubChem BioAssay)
